Shown are actives, neighbours in structure and some others; about 19% of the full set was active somewhere.
TDP1 block – qHTS Assay for Inhibitors of Tyrosyl-DNA Phosphodiesterase (TDP1) | hit rate 0.28% among 350,000 | Potency, µM (top dose mostly 130 µM), without a hit: top-dose activity change, negative = inhibition, most hits filed as inhibitors | recombinant TDP1, AlphaScreen DNA substrate cleavage | Tyrosyl-DNA phosphodiesterase 1 (Homo sapiens), Q9NUW8; note: potency is the fitted concentration of half-maximal effect; nearly all actives have a fitted effect of over 40% in size
Target sequence (Q9NUW8 whole entry, looked up): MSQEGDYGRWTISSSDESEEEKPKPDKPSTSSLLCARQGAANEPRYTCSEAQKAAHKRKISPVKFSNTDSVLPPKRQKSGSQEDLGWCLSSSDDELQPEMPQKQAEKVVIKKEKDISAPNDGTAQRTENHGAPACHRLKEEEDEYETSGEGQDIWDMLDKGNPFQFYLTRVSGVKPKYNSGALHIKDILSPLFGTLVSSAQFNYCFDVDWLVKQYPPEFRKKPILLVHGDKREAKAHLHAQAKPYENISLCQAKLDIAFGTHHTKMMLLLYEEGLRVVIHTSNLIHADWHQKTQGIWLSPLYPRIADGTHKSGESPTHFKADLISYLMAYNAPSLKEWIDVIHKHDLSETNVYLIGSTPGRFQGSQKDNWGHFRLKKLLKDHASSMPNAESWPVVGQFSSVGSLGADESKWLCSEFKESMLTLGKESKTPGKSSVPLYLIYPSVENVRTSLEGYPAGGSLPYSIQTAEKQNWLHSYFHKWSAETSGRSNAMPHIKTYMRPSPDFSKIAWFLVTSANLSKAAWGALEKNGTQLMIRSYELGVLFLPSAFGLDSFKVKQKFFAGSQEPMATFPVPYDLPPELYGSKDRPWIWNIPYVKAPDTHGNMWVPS
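Recombinant human Tdp1 (E. coli-expressed, 1 nM final) preincubated with compounds 15 min at room temperature, then 5'-biotin/3'-phosphotyrosine-FITC DNA substrate (15 nM final) added for 5 min. AlphaScreen beads (10 ug/ml final) added 10 min; cleavage lowers signal.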
ELG1 repair inh – qHTS screen for small molecules that inhibit ELG1-dependent DNA repair in human embryonic kidney (HEK293T) cells expressing luciferase-tagged ELG1 | HEK293T ELG1-luciferase reporter, luminescence, 16 h; DNA damage induced by 5-fluorouridine | Potency, µM (doses to about 46.1 µM), for inactives: top-dose activity change, negative = inhibition, hits mostly inhibitors | hit rate 2.3% among 330,000 | AID 504467, 2011; note: potency is the fitted concentration of half-maximal effect; nearly all actives have a fitted effect of over 55% in size
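DMSO vehicle served as the neutral condition. Each well held 2,000 cells given 5-fluorouridine plus compound; after 16 hr at 37 °C/5% CO2, ONE-Glo was added and luciferase measured 30 min later.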
DT40 TDP1 no CPT – qHTS for Inhibitors of human tyrosyl-DNA phosphodiesterase 1 (TDP1): qHTS in cells in absence of CPT; DT40 Tdp1-/- hTDP1 cells, no CPT, ATP luminescence, 48 h; Potency, µM (titrated, usually from 46.2 µM), inactives show at the top dose activity change, negative = growth inhibition, most hits filed as inhibitors; hit rate 15% among 420,000; note: potency is the fitted concentration of half-maximal effect; nearly all actives have a fitted effect of over 55% in size
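Growth kinetics read by CellTiter-Glo luminescence after ≥48 hr at 37 °C. Cells: DT40 Tdp1-/- stably carrying human TDP1, 400 per well, compound exposure in the absence of CPT (DMSO vehicle).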
Giardia kill – Small Molecules that selectively kill Giardia lamblia: qHTS; Giardia lamblia trophozoite viability; activity change, % at 7.66 µM, hits read low; hit rate 0.15% among 340,000; in the data active = activity change below about -80%; inconclusive = between about -30% and that limit;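 note: parasites exposed to compound for two days anaerobically before the ATP read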
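ATP-content bioluminescence gauges trophozoite survival. Cells (100/well) receive compound and incubate anaerobically for 48 hrs at 37 deg C; detection reagent follows for 15-30 min at room temperature.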
IL-1B inflam inh – qHTS for Inhibitors of Inflammasome Signaling: IL-1-beta AlphaLISA Primary Screen; THP-1 LPS/ATP IL-1B secretion, AlphaLISA, 16 h; active compounds read low; activity change, % at 57.5 µM; hit rate 4.7% among 360,000; in the data active = activity change below about -50%; inconclusive = mostly about -30% to -49%
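Secreted IL-1B measured by AlphaLISA bead assay after 16 h compound exposure of THP-1 cells; compounds (final up to 57.5 uM) added 1 h before LPS (250 ng/mL) and ATP (1.25 mM) stimulation; lower signal means less secretion.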
DT40 TDP1 CPT – qHTS for Inhibitors of human tyrosyl-DNA phosphodiesterase 1 (TDP1): qHTS in cells in presence of CPT; hit rate 12% among 420,000; chicken DT40 Tdp1-/-;hTDP1 cells + 20 nM CPT, ATP luminescence, 48 h; Potency, µM (top dose mostly 46.2 µM), for inactives: at the top dose activity change, negative = growth inhibition, usual class: inhibitors; note: potency is the fitted concentration of half-maximal effect; nearly all actives have a fitted effect of over 55% in size
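Chicken DT40 Tdp1-/- cells complemented with human TDP1, 400 cells/well, exposed to compounds plus 20 nM camptothecin for at least 48 h at 37 C; viability read as ATP content by CellTiter-Glo luminescence.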
Numbers without * were called inactive; i = inactive; ? = inconclusive; . = no result given; [ ] = remark or other dose. Unless noted, calls come from the whole dose curve; as a rule, active = well fitted curve in the direction sought with a large enough effect; inconclusive = small, poorly fitted or top-dose-only effect, or another doubt; inactive = no such curve, though single readings can be large; an effect the other way counts as inactive or inconclusive. % is set by controls: 0 for no effect and ±100 for the full control effect.

SMILES	TDP1 block	ELG1 repair inh	DT40 TDP1 no CPT	Giardia kill	IL-1B inflam inh	DT40 TDP1 CPT
O=C(NCc1cccc(C(F)(F)F)c1)C1CCC(=O)N(C2CCCCCC2)C1 (configuration not stated)	2%	-4%	?	-18	?	-2%
Cn1c(-c2ccccc2)cnc1NCc1ccc(F)cc1	.	2%	?	-8	0	?
Cc1ccc(-n2c(=O)c3c(c4cc(C)ccc4n3C)n(Cc3ccc(F)cc3)c2=O)cc1	6%	.	-19%	.	.	-8%
COc1ccc(-c2ccccc2[C@H]2[C@@H]3C=CC[C@@H](C)[C@@H]3C(=O)N2Cc2ccccc2)cc1	0%[56.1 µM]	?	10µM*	17	-10	13µM*
COc1ccc(Cn2nnnc2C(CC(C)C)N2CCN(c3ccccc3)CC2)cc1 (configuration not stated)	8%	?	15µM*	-21	-3	18µM*
CSc1nc2cc(Oc3cccc(Cl)c3Cl)c(Cl)cc2[nH]1	0%	.	?	1	24	?
COc1ccccc1CCn1c(=O)c(-c2cccs2)nc2cncnc21	.	.	-1%	.	.	6%
O=S(=O)(c1cccc2c(I)cccc12)N1CCCNCC1	9%[56.1 µM]	.	8.2µM*	.	.	13µM*
Cc1ccc(NC(=O)C(C)Sc2nnc(C)n2C)cc1 (configuration not stated)	.	4%	6%	9	4	-2%
CCOC(=O)Cn1nnc(-c2ccc(SC)cc2)n1	3%	17%	-2%	-3	17	7%
C=CCC[C@@H](Cc1ccc(F)cc1)C(=O)OC[C@@H](Cc1c[nH]c2ccccc12)NC(=O)[C@@H](CC=C)CC(=O)N[C@@H](CO)Cc1ccccc1	3%	3%	?	-18	-19	23µM*
O=C(Cn1cc(S(=O)(=O)Cc2ccc([N+](=O)[O-])cc2)c2ccccc21)N1CCOCC1	1%	-1%	-1%	-4	i	-1%
CCOC(=O)C1(Cc2ccccc2)CCN(Cc2cccn2-c2nccs2)CC1	-1%	-11%	?	1	?	?
COc1ccc2cc(-c3cc(C(=O)OCC(=O)NC4CCS(=O)(=O)C4)c4ccccc4n3)ccc2c1 (configuration not stated)	1%	?	?	-88*	-19	?
C/C(=N\NC1=NCCN1)c1ccc(N)c([N+](=O)[O-])c1	.	?	?	-8	-16	-27%
CNc1ncncc1-c1ccccc1OC	28µM*	.	-19%	.	.	3%
CCOC(=O)c1cccc(NC(=O)C2CCN(S(=O)(=O)c3cccs3)CC2)c1	1%	0%	?	6	-19	?
Cc1cc(=O)n2[nH]c(N)c(N=Nc3ccccc3)c2n1	3%	-7%	29µM*	11	0	?
CC(C)c1csc(CN2CCCC(CNC(=O)c3cccc4ccccc34)C2)n1 (configuration not stated)	5%	?	?	32	31	16µM*
COc1ccc([N+](=O)[O-])cc1NC(=O)Cn1ccc(C(F)(F)F)n1	4%	14%	-4%	5	35	12%
COc1ccc(OC)c(S(=O)(=O)n2ccnc2C(C)C)c1	.	-14%	3%	-13	-3	2%
Cc1cc(Cl)c(S(=O)(=O)N2CCN(c3ccccn3)CC2)cc1OCC(=O)NC1CCCCC1	8%	21µM*	21µM*	-2	?	?
O=C(Nc1ccccc1)Nc1ccno1	-3%	1%	-23%	6	7	12%
CCOC(=O)c1cnc(-n2nc(C)cc2C)nc1Nc1ccc(N(C)C)cc1	5%	15µM*	1.8µM*	-1	-5	1.3µM*
O=C(NCc1ccco1)C12CN(Cc3ccccc3)CC1C(c1ccc([N+](=O)[O-])cc1)=NO2 (configuration not stated)	7%	-21%	?	10	-29	16µM*
SMILES	TDP1 block	ELG1 repair inh	DT40 TDP1 no CPT	Giardia kill	IL-1B inflam inh	DT40 TDP1 CPT
COc1cccc(S(=O)(=O)Nc2ccc3c(c2)C(=O)N(C)C[C@H](OC)[C@H](C)CN(Cc2ccccc2F)[C@@H](C)CO3)c1	.	.	8.2µM*	.	?	9.2µM*
Cn1cc(C(=O)N/N=C/c2ccc3c(c2)OCO3)c2ccccc21	7%	7%	5.2µM*	-5	-15	7.3µM*
Cc1ccc(S(=O)(=O)Nc2c(C)cc([N+](=O)[O-])cc2C)cc1	.	.	?	-16	0	-15%
CC(C)=CCC/C(C)=C/CNC(=O)C[C@H]1C[C@H](C(=O)N2CCOCC2)[C@@]2(C)c3[nH]c4cc(-c5ccco5)ccc4c3CCN2C1=O	6%[56.1 µM]	?	13µM*	11	?	21µM*
CC1=NOC(=O)/C1=C/c1ccc(-c2ccc(Cl)cc2)o1	-1%	-13%	.	.	.	.
Cc1ccc(-c2nc3ccccc3[nH]2)cc1NC(=O)/C=C/c1ccco1	0%	?	16µM*	-8	?	?
Cc1ccc(S(=O)(=O)N2CCC(C(=O)N3CCN(Cc4ccccc4)CC3)CC2)cc1	3%	-12%	?	6	7	21µM*
COc1ccc(-c2cc3ccc(O)c(CN4CCN(CCO)CC4)c3oc2=O)cc1OC	8%	.	?	.	.	?
CCCNC(=O)NC1CCCc2ccccc21 (configuration not stated)	2%	?	-23%	-12	5	-14%
O=S(=O)(c1ccc(Br)s1)N1CCC2(CC1)OCCO2	4%	7%	-21%	10	-4	-11%
COc1cc(C)ccc1S(=O)(=O)NC(=O)C1(C)CCN1C(=O)Cc1ccc(Cl)cc1Cl (configuration not stated)	.	.	0%	.	15	5%
Cc1ccc(S(=O)(=O)N2CCN(C(=O)/C=C/c3ccco3)CC2)cc1	3%	1%	-29%	5	-15	-6%
O=c1cc(-c2ccc(O)cc2)oc2c(-c3c(O)cc(O)c4c(=O)cc(-c5ccc(O)cc5)oc34)c(O)cc(O)c12	-1%	8%	-11%	-3	5	17%
OCC1(Cc2ccccc2)CCN(Cc2cnc(-c3cccc4ccccc34)nc2)CC1	-5%	12%	?	13	-57*	?
O=C(Cc1ccccc1)NCC(=O)OCC(=O)c1ccc([N+](=O)[O-])cc1	0%	0%	?	?	-72*	?
COc1ccc(NC(=O)CSc2nnc(-c3ccccc3C)n2N)cc1OC	6%	0%	-2%	13	1	-8%
Cc1onc(-c2c(F)cccc2Cl)c1C(=O)Nc1sc2c(c1C(N)=O)CCC2	4%	?	11µM*	-9	?	11µM*

Screening results as filed in PubChem BioAssay.
